# Records with an inconclusive call do not appear. Activity calls are given as the source filed them. Calls come from the whole dose curve.
# Assay: qHTS assay to identify small molecule antagonists of the estrogen receptor alpha (ER-alpha) signaling pathway using the BG1 cell line (AID 743080);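 note: BG1 cells stimulated with 17beta-estradiol alongside compound; nearly all actives have a fitted effect of over 25% in size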
# Conditions: BG1Luc4E2 ERE-luciferase antagonist mode, luminescence; series mostly up to 70.3 µM; activity change, negative = inhibition: at the top concentration
# Source text: National Center for Advancing Translational Sciences [NCATS]
# NIH Chemical Genomics Center [NCGC]
# U.S. Environmental Protection Agency [EPA]
# National Institutes of Environmental Health Sciences [NIEHS]
# National Toxicology Program [NTP]
# U.S. Food and Drug Administration [FDA]
# Estrogen receptor (ER), a nuclear hormone receptor, plays an important role in development, metabolic homeostasis and reproduction. Endocrine disrupting chemicals (EDCs) and their interactions with steroid hormone receptors like ER causes disruption of normal endocrine function. Therefore, it is important to understand the effect of environmental chemicals on the ER signaling pathway. To identify ER antagonists, BG1-Luc-4E2 cell line (provided by Dr. Michael Denison from University of California) has been used to screen the Tox21 10K compound library. BG1Luc4E2 cell line endogenously expresses full-length ER-alpha and is stably transfected with a plasmid containing four estrogen responsive elements (ERE) upstream of a luciferase reporter gene.
# Tox21 Assay Protocol Summary:
# BG1-Luc-4E2 cells were cultured in phenol red free assay medium containing 10% charcoal stripped FBS for 5 days before the assay was performed. The cells were dispensed at 4,000 cells/4 uL of assay medium per well into white wall/solid-bottom 1536-well plates using a Multidrop Combi (ThermoFisher Scientific, Waltham, MA) dispenser. The assay plates were incubated at a 37C and 5% CO2 for 24 h, and then 23 nL of compounds dissolved in DMSO, positive controls or DMSO only was transferred to the assay plate using a Pintool station (Kalypsys, San Diego, CA), followed by addition of 1 uL of 17beta-estradiol in assay medium using a Flying Reagent Dispenser (Aurora Discovery, San Diego, CA). After the plates were incubated at 37 C and 5% CO2 for 21.5 h, 1 uL of CellTiter-Fluor reagent (Promega, Madison, WI) of measuring cytotoxicity was added using Flying Reagent Dispenser (FRD) to each well. The assay plates were incubated at 37 C and 5% CO2 for additional 30 min and the fluorescence intensity was quantified by a ViewLux plate reader (PerkinElmer, Shelton, CT). For measuring luciferase reporter gene activity, 4 uL of ONE-Glo reagent (Promega) was added to each plate using an FRD and luminescence was quantified by a ViewLux plate reader after 30 min incubation at room temperature.
# % is set by controls: 0 for no effect and ±100 for the full control effect; potency is the fitted concentration of half-maximal effect.
Compound,"activity change, negative = inhibition",Potency
C=COCC(C)C,5.63% [at 95 µM] (inactive),–
COC(=O)CS,9.07% (inactive),–
COc1ccccc1Oc1c(NS(=O)(=O)c2ccc(C(C)(C)C)cc2)nc(-c2ncccn2)nc1OCCO,1.24% (inactive),–
O=C(Cn1ccnc1[N+](=O)[O-])NCCO,-1.55% (inactive),–
CC(C)COCC(CN(Cc1ccccc1)c1ccccc1)N1CCCC1 (stereo not given),0% (inactive),–
c1ccc(C[n+]2cccc3ccccc32)cc1,–,61.1 µM (active)
CCCC(C(=O)OCCN(CC)CC)(c1ccccc1)c1ccccc1,-2.97% (inactive),–
CCCCCCCCCI,4.64% [at 95 µM] (inactive),–
O=C(CCc1ccc(O)cc1)c1c(O)cc(O)cc1O,0.996% [at 95 µM] (inactive),–
CCCCCCC(C)(C)C(=O)O,9.06% (inactive),–
C=C(C)CCCC(C)CCO (stereo not given),0.212% (inactive),–
O=C(OC(=O)c1ccccc1)c1ccccc1,-3.33% [at 95 µM] (inactive),–
O=C1c2ccccc2C(=O)N1CCc1noc(-c2ccc(CN3CCCCCC3)s2)n1,–,49.9 µM (active)
COc1cc(N)c(Cl)cc1C(=O)NC1CCN(CCCOc2ccc(F)cc2)CC1OC (stereo not given),-19.2% [at 32.5 µM] (inactive),–
COc1ncnc(NS(=O)(=O)c2ccc(N)cc2)c1OC,-3.65% (inactive),–
CCOC(=O)c1ccc(I)cc1,11.4% [at 95 µM] (inactive),–
O=C(CCCN1CC=C(n2c(=O)[nH]c3ccccc32)CC1)c1ccc(F)cc1,-6.48% (inactive),–
C1C[C@@H]2[C@H]3CC[C@H](C3)[C@@H]2C1,-11.7% (inactive),–
C=C(C)[C@@H]1CCC2=CCC[C@@H](C)[C@]2(C)C1,-4.6% (inactive),–
Cc1cc(C)c(N)cc1C,-0.549% (inactive),–

Compound,"activity change, negative = inhibition",Potency
C=C(C)C(=O)OCCOCCOC(=O)C(=C)C,-0.165% (inactive),–
CC(CN(C)C)C(C)(O)Cc1ccc(Cl)cc1 (stereo not given),-0.354% (inactive),–
CCC(=O)C1CC(C(C)C)CC=C1C (stereo not given),10% (inactive),–
CCOC(=O)[C@H](CCc1ccccc1)N[C@@H](C)C(=O)N(CC(=O)O)C1Cc2ccccc2C1,9.17% (inactive),–
Cc1ccco1,0.361% (inactive),–
CN1C(=O)OC(C)(C)C1=O,–,inactive
CCC=CC#N,4.11% (inactive),–
CC(C)(C)C(=O)C(=O)O,1.93% (inactive),–
CN1CCCC(CC2c3ccccc3Sc3ccccc32)C1 (stereo not given),19.2% [at 32.5 µM] (inactive),–
CCC(=O)OC,12.9% [at 95 µM] (inactive),–
CC(=O)N/N=C/c1ccc([N+](=O)[O-])o1,6.67% (inactive),–
O=C=Nc1cccc(C(F)(F)F)c1,-19.1% (inactive),–
Oc1cccc(O)c1O,-5.64% (inactive),–
CCCCCCCCCCC(=O)O,-11.7% [at 95 µM] (inactive),–
CC(C)=CC(=O)C=C(C)C,-3.86% (inactive),–
CO[C@]1(NC(=O)CSC(F)F)C(=O)N2C(C(=O)O)=C(CSc3nnnn3CCO)CO[C@H]21,-1.47% (inactive),–
CCOC(=O)/C=C/C(=O)OCC,9.64% (inactive),–
CN1CCCN=C1COC(=O)C(O)(c1ccccc1)C1CCCCC1 (stereo not given),0% (inactive),–
CCCCCC[C@@H](O)C/C=C\CCCCCCCC(=O)OCC(O)CO (stereo not given in full),5.29% (inactive),–
CCC(C)COC(=O)CC(C)C (stereo not given),0.665% (inactive),–
